{"source": "PubChem BioAssay (Tox21)", "note": "Inconclusive results are not listed. Values without a mark were called inactive. Unless noted, calls follow the shape of the dose curve; as a rule, active = well fitted cell-killing curve with a large enough effect in the repeat runs; inconclusive = weak or mixed curves, or effect the other way; inactive = no such curve, though single readings can be large or run the other way. % is scaled to controls: 0 for no effect and ±100 for the full control effect.", "data": [{"experiment": "qHTS assay to identify small molecule antagonists of the peroxisome proliferator-activated receptor gamma (PPARg) signaling pathway - cell viability counter screen (AID 743194); also: nearly all actives have a fitted effect of over 55% in size", "conditions": "PPARg-bla HEK293H viability, CellTiter-Glo luminescence, 17 h, co-treated with 50 nM rosiglitazone; series mostly up to 62.6 µM; activity change, negative = cytotoxicity: at the top concentration", "summary_of_the_method": "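Cytotoxicity counter screen in PPARg-bla HEK293H cells, same wells as reporter assay. Compounds plus 50 nM rosiglitazone (final) for 17 h at 37 C, then viability read by CellTiter-Glo luminescence.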", "values": [{"smiles": "C=CC(=O)N1CCOCC1", "activity change, negative = cytotoxicity": "-1.46%"}, {"smiles": "OCC(O)[C@@H](O)[C@H](O)[C@H](O)CO[C@H]1O[C@H](CO)[C@@H](O)[C@H](O)[C@H]1O", "note": "(some centres not stated)", "activity change, negative = cytotoxicity": "-4.83%"}, {"smiles": "CC(CCO)CCCC(C)(C)O", "note": "(configuration not stated)", "activity change, negative = cytotoxicity": "1.33%"}, {"smiles": "C[C@H]1O[C@@H](n2cc(F)c(=O)[nH]c2=O)[C@H](O)[C@@H]1O", "activity change, negative = cytotoxicity": "-6.03%"}, {"smiles": "CCCCCCCCCCC1CO1", "note": "(configuration not stated)", "activity change, negative = cytotoxicity": "-7.48%"}, {"smiles": "N[C@@H](CS)C(=O)O", "activity change, negative = cytotoxicity": "8.52% [at 81.1 µM]"}, {"smiles": "C=C(C)C(=O)NCCC[N+](C)(C)C", "activity change, negative = cytotoxicity": "-3.74%"}]}, {"experiment": "qHTS assay for small molecule agonists of the antioxidant response element (ARE) signaling pathway (AID 743202; active = well fitted activation curve with a large enough effect in the signal ratio in the repeat runs, not every such curve was filed as active; the % refers to the signal ratio)", "conditions": "HepG2 ARE-bla reporter, beta-lactamase FRET, 16 h; series mostly up to 73.3 µM; activation: at the top concentration", "summary_of_the_method": "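Agonist mode reporter screen: HepG2 cells with ARE-controlled beta-lactamase are incubated with test compounds for 16 h at 37 C, and beta-lactamase activity is measured as fluorescence of cleaved B/G FRET substrate.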", "values": [{"smiles": "CC1=CC(C)C(C=O)C(C)C1", "note": "(configuration not stated)", "activation": "10.1%"}, {"smiles": "C#CC(O)C(CC)CCCC", "note": "(configuration not stated)", "activation": "-15.4%"}, {"smiles": "C=C(C)C(=O)OCCCCCCCCCCCCCCCCCC", "activation": "-9.19% [at 34.3 µM]"}, {"smiles": "OCCCCCCO", "activation": "-6.59% [at 94.8 µM]"}, {"smiles": "NS(=O)(=O)c1cc2c(cc1C(F)(F)F)NC(Cc1ccccc1)NS2(=O)=O", "note": "(configuration not stated)", "activation": "-4.53%"}, {"smiles": "CC1=CC(=O)CCC1", "activation": "-0.705%"}, {"smiles": "O=C(O)/C=C/c1ccc(/C=C/C(=O)O)cc1", "activation": "-0.0934%"}, {"smiles": "OC[C@H]1O[C@@H]2O[C@H]3[C@H](O)[C@@H](O)[C@@H](O[C@H]4[C@H](O)[C@@H](O)[C@@H](O[C@H]5[C@H](O)[C@@H](O)[C@@H](O[C@H]6[C@H](O)[C@@H](O)[C@@H](O[C@H]7[C@H](O)[C@@H](O)[C@@H](O[C@H]8[C@H](O)[C@@H](O)[C@@H](O[C@H]9[C@H](O)[C@@H](O)[C@@H](O[C@H]1[C@H](O)[C@H]2O)O[C@@H]9CO)O[C@@H]8CO)O[C@@H]7CO)O[C@@H]6CO)O[C@@H]5CO)O[C@@H]4CO)O[C@@H]3CO", "activation": "13.3% [at 34.3 µM]"}, {"smiles": "CSc1ccc(C=O)cc1", "activation": "1.69%"}, {"smiles": "FC(F)(F)C(F)(F)C(F)(F)C(F)(F)C(F)(F)C(F)(F)C(F)(F)C(F)(F)C(F)(F)C(F)(F)F", "activation": "0.659% [at 8.36 µM]"}]}]}
